“And” between values parts separate entries of the source, which are not always exact repeats. Identical values can stand only once. Inconclusive results are not listed. Where a call stands in place of a potency, no number is given. The source made the active and inactive calls. Unless noted, the call rests on the fitted dose curve; in most records, active means well fitted curve in the direction sought with a large enough effect; inconclusive means small, poorly fitted or top-dose-only effect, or another doubt; inactive means no such curve, though single readings can be large; an effect the other way counts as inactive or inconclusive.
Tests used:
[1] = target: Glucocorticoid receptor (Homo sapiens) (UniProt P04150); assay: qHTS assay for small molecule agonists of glucocorticoid receptor signaling (AID 588532; active means well fitted curve in the direction sought with a large enough effect in the signal ratio, with a control signal flat; the % refers to the signal ratio); details: HeLa MMTV-bla, beta-lactamase ratio, agonist, 18 h; stronger effect = higher value; percent of dexamethasone control, DMSO zero
In short: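 MMTV-bla HeLa beta-lactamase reporter cells in 1% charcoal/dextran FBS medium, compounds up to 92 uM for 18 h at 37 C, CCF4 readout; normalized to 0.1 uM dexamethasone (100%), EC50 and efficacy from Hill fits.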

[2] = qHTS assay for small molecule antagonists of peroxisome proliferator-activated receptor delta signaling (AID 588535; active means well fitted inhibition curve with a large enough effect in the signal ratio, with a control signal flat, not every such curve was filed as active; the % refers to the signal ratio;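 on max response: cells co-treated with a PPAR-delta agonist as stimulator during compound exposure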); details: HEK293T PPARd-UAS-bla, beta-lactamase FRET ratio, 18 h; 460 nm channel
In short: (§1)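 Antagonist-mode beta-lactamase reporter (GeneBLAzer PPAR-delta-UAS-bla) in HEK293T cells, 2% charcoal/dextran FBS, 4000 cells/well. Compound titrations, 18 h at 37 C; CCF4 ratio read, IC50 and efficacy from Hill fits.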

[3] = target: Peroxisome proliferator-activated receptor delta (Homo sapiens) (UniProt Q03181); assay: as above; details: HEK293T PPARd-UAS-bla, beta-lactamase FRET ratio, 18 h; series mostly up to 76.7 µM
In short: as §1

[4] = target: Peroxisome proliferator-activated receptor gamma (Homo sapiens) (UniProt P37231); assay: qHTS assay for small molecule agonists of peroxisome proliferator-activated receptor gamma signaling (AID 588536; active means well fitted curve in the direction sought with a large enough effect in the signal ratio, with a control signal flat, not every such curve was filed as active; the % refers to the signal ratio); details: HEK293 PPARg-UAS-bla, beta-lactamase ratio, 16 h, percent of rosiglitazone response, DMSO as zero; series mostly up to 76.7 µM
In short: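 GeneBLAzer PPAR-gamma-UAS-bla HEK293 cells in 1% charcoal/dextran-treated FBS medium were treated 16 h at 37 C with compounds. Beta-lactamase activity was read by CCF4 ratio (460/530 nm). Response was normalized to 2 uM rosiglitazone (100%) and DMSO, then Hill-fitted for EC50 and efficacy.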

[5] = qHTS assay for small molecule agonists of retinoid X receptor alpha signaling (AID 588544; calls by dose curve); details: HEK293T RXRa-UAS-bla, beta-lactamase reporter, 18 h; 530 nm emission
[6] = target: Retinoic acid receptor RXR-alpha (Homo sapiens) (UniProt P19793); assay: as above; details: HEK293T RXRa-UAS-bla, beta-lactamase reporter, 18 h; series mostly up to 76.7 µM
[7] = qHTS assay for small molecule antagonists of retinoid X receptor alpha signaling (AID 588546; active means well fitted inhibition curve with a large enough effect in the signal ratio, with a control signal flat, not every such curve was filed as active; the % refers to the signal ratio;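 further: cells stimulated with 9-cis-retinoic acid as agonist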); details: HEK293T RXRa-UAS-bla, beta-lactamase ratio, antagonist mode; measured here: W530 green channel, cytotoxicity proxy
In short: (§2)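 Beta-lactamase reporter inhibition, read as CCF4 fluorescence ratio (ex 405, em 460/530 nm) after 2 h at RT. HEK293T UAS-bla cells, 2500/well, were stimulated with 9-cis-RA at 500 or 100 nM final alongside test compound for 18 h at 37 C.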

[8] = target: Retinoic acid receptor RXR-alpha (Homo sapiens) (UniProt P19793); assay: as above; details: HEK293T RXRa-UAS-bla, beta-lactamase ratio, antagonist mode
In short: as §2

[9] = target: Thyroid hormone receptor beta (Homo sapiens) (UniProt P10828); assay: qHTS assay for small molecule antagonists of thyroid hormone receptor beta signaling (AID 588547; active means well fitted inhibition curve with a large enough effect in the signal ratio, with a control signal flat, not every such curve was filed as active; the % refers to the signal ratio;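 further: cells stimulated with 0.4 nM T3 agonist during compound exposure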); details: TR-UAS-bla HEK293, beta-lactamase ratio, antagonist mode, 18 h
In short: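 TR-UAS-bla GripTite HEK293 cells in 2% charcoal/dextran FBS medium; compounds 0.59 nM to 92 uM with T3 at 0.4nM final, 18 h at 37 C. Beta-lactamase read by CCF4 fluorescence (460/530 nm); Hill fits gave IC50 and efficacy.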

[10] = target: Voltage-gated inwardly rectifying potassium channel KCNH2 (Homo sapiens) (UniProt Q12809); assay: qHTS Assay for Small Molecule Inhibitors of the Human hERG Channel Activity (AID 588834); details: U2OS BacMam hERG, FluxOR thallium flux fluorescence; series mostly up to 46.1 µM;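 further: top concentration of the series differs between compounds; lower thallium flux fluorescence means stronger hERG block; nearly all actives have a fitted effect of over 50% in size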
In short: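 hERG-BacMam U2OS, 2000 cells/well; 0.7X FluxOR loading 1 hr RT dark; cpd ~10 min 37 °C; stim buffer; FDSS fluorescence 2 min @ 1 s; AC50 Hill fit.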

[11] = target: Luciferin 4-monooxygenase (Photinus pyralis) (UniProt P08659); assay: Biochemical firefly luciferase enzyme assay for NPC (AID 624030);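 further: purified P. pyralis luciferase at 10 nM with luciferin and ATP substrate; nearly all actives have a fitted effect of over 70% in size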; details: purified P. pyralis luciferase, luminescence, 5 min; series mostly up to 58.6 µM
In short: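 Purified P. pyralis luciferase at 10 nM in 50 mM Tris Acetate (final), luminescence read within 5 minutes of enzyme addition to compounds. Activity normalised to PTC124 versus DMSO; concentration-response curves classed by r2, magnitude and activity.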

[12] = S16 Schwann cell viability assay (CellTiter-Glo assay) (AID 624031); details: S16 rat Schwann cells viability, 24 h; series mostly up to 57.5 µM;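 further: cellular ATP luminescence as a viability measure; nearly all actives have a fitted effect of over 70% in size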
In short: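 Native S16 rat Schwann cells, 500-750 cells/well in DMEM with 10% FBS, dosed with compound after overnight culture and incubated 24h at 37 degree Celsius/5% CO2. Viability by CellTiter-Glo luminescence; % activity normalized to no-cell wells and DMSO-treated cells.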

[13] = S16 Schwann cell PMP22 intronic element firefly luciferase assay (AID 624032); details: S16 rat Schwann cells, PMP22 element FLuc, 24 h; series mostly up to 57.5 µM; further: nearly all actives have a fitted effect of over 30% in size
In short: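 Rat S16 Schwann cells stably carrying firefly luciferase driven by a PMP22 intronic element, in 10% FBS, treated 24 h at 37 C. ONE-Glo luminescence normalized to PTC124 control and DMSO (0%); curves classed by r2, magnitude and activity.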

[14] = target: Glutaminase kidney isoform, mitochondrial (Homo sapiens) (UniProt O94925); assay: qHTS for Inhibitors of Glutaminase (GLS): LOPAC Validation (AID 624146); details: glutaminase enzyme activity inhibition; series mostly up to 46.1 µM;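 further: glutamate product detected by oxidase and peroxidase coupled Amplex red fluorescence gain; nearly all actives have a fitted effect of over 60% in size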
In short: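 Assay buffer: 45 mM KH2PO4 pH 8.2, 0.02% Tween-20. hKGA acts on L-glutamine (1 mM solution added); product glutamate is reported by an oxidase/peroxidase Amplex Red coupling, with fluorescence taken at baseline and 30 min.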

[15] = qHTS of Trypanosoma Brucei Inhibitors: LOPAC Validation (AID 624147); details: purified enzyme assay, luminescence, 45 min; series mostly up to 57.5 µM
In short: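 Luminescent Kinase-Glo Plus end-point after 45 min room-temperature reaction of T. brucei pyruvate kinase started with 130 uM ADP (final). Buffer TEA 50 mM pH 7.2 with KCl, MgCl2, BSA, Tween-20; titration-based qHTS with fitted concentration-effect curves.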

[16] = target: Glucagon-like peptide 1 receptor (Homo sapiens) (UniProt P43220); assay: qHTS of GLP-1 Receptor Agonists: LOPAC Validation (AID 624148); details: GLP-1R agonist cell assay; series mostly up to 46.1 µM;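 further: higher luminescence signal means agonism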
In short: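 HEK293 cells stably co-expressing GLP-1R and a cAMP-responsive luciferase reporter, plated 12 hours before compound, then incubated 4-6 hr at 37 deg C. Luminescence read 12 min after detection reagent.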

[17] = target: Peroxisome proliferator-activated receptor gamma (Homo sapiens) (UniProt P37231); assay: qHTS assay for small molecule antagonists of peroxisome proliferator-activated receptor gamma signaling (AID 588537; active means well fitted inhibition curve with a large enough effect in the signal ratio, with a control signal flat, not every such curve was filed as active; the % refers to the signal ratio;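 further: reporter cells co-stimulated with 50 nM rosiglitazone agonist during compound treatment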); details: HEK293 PPARg-UAS-bla, beta-lactamase ratio, antagonist mode; series mostly up to 76.8 µM
In short: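 PPARγ-UAS-bla HEK293 cells (3000/well) in 1% charcoal/dextran-stripped FBS are treated with compound, then stimulated with 50 nM rosiglitazone for 16 h at 37 °C. Read-out is CCF4 β-lactamase fluorescence after 2 h at RT. IC50 comes from Hill fits normalised to rosiglitazone and DMSO.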

[18] = target: Thyroid hormone receptor beta (Homo sapiens) (UniProt P10828); assay: qHTS assay for small molecule agonists of thyroid hormone receptor beta signaling (AID 588545; calls by dose curve); details: TR-UAS-bla GripTite HEK 293, beta-lactamase ratio, agonist mode, 18 h, percent of T3 response, DMSO as zero; series mostly up to 76.7 µM
In short: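 Compounds were tested as agonists in TR-UAS-bla-GripTite HEK 293 cells. After 18 hrs at 37 C, CCF4 substrate was added and fluorescence read after 2 hrs at room temperature.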

[19] = target: Vitamin D3 receptor (Homo sapiens) (UniProt P11473); assay: qHTS assay for small molecule antagonists of vitamin D receptor signaling (AID 588541; calls by dose curve;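 further: receptor activated by calcitriol during compound treatment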); details: HEK293T VDR-UAS-bla, beta-lactamase ratio, antagonist mode; series mostly up to 76.7 µM
In short: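 VDR-UAS-bla HEK293T cells in 2% charcoal-stripped FBS were stimulated with 1-alpha,25-dihydroxyvitamin D3 (3 nM final) plus compound for 16 h at 37 C. The beta-lactamase CCF4 readout was normalized to 50 nM agonist and DMSO, and Hill fits gave IC50.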

[20] = target: Vitamin D3 receptor (Homo sapiens) (UniProt P11473); assay: qHTS assay for small molecule agonists of vitamin D receptor signaling (AID 588543; calls by dose curve); details: HEK293T VDR-UAS-bla, beta-lactamase ratio, 16 h; series mostly up to 76.8 µM
In short: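 Reporter cells (HEK293T, VDR-UAS-bla) were seeded in medium with 2% charcoal-stripped serum and incubated 5 h, then compounds in concentration series were added for 16 h at 37 °C. Stimulation was scaled between DMSO basal and 50 nM 1α,25-dihydroxyvitamin D3.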

Sequence of Voltage-gated inwardly rectifying potassium channel KCNH2 (Homo sapiens) (Q12809 whole entry, looked up): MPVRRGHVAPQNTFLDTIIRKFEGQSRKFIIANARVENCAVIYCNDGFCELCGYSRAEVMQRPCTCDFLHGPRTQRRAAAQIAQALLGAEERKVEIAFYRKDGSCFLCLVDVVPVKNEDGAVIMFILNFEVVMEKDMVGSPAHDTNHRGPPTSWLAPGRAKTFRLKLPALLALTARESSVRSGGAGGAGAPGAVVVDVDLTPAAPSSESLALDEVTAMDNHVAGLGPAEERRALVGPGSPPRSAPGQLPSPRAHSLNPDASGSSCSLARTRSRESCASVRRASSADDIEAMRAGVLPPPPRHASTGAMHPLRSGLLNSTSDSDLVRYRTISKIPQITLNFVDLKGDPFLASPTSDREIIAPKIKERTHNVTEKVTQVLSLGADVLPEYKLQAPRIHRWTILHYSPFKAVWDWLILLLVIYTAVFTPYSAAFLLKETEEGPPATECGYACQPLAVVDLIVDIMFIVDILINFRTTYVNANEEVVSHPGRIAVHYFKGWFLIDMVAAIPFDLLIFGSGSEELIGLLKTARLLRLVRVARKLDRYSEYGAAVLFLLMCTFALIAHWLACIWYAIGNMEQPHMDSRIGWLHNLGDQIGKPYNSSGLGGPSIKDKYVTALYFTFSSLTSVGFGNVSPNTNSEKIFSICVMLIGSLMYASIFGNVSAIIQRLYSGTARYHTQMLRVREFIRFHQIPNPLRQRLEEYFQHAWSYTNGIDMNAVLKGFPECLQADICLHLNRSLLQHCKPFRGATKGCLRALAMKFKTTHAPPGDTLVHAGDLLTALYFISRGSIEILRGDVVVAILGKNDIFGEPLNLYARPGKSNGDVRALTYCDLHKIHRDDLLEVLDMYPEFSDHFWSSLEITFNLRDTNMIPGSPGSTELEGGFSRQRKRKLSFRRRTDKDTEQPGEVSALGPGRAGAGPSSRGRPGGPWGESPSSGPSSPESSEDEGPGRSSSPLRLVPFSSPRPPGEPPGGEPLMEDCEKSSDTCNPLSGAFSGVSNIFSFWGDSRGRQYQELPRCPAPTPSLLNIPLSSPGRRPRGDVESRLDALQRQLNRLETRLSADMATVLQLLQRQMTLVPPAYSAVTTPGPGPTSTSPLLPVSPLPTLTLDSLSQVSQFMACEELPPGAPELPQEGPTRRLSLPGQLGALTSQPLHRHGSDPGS
Sequence of Glucagon-like peptide 1 receptor (Homo sapiens) (P43220 whole entry, looked up): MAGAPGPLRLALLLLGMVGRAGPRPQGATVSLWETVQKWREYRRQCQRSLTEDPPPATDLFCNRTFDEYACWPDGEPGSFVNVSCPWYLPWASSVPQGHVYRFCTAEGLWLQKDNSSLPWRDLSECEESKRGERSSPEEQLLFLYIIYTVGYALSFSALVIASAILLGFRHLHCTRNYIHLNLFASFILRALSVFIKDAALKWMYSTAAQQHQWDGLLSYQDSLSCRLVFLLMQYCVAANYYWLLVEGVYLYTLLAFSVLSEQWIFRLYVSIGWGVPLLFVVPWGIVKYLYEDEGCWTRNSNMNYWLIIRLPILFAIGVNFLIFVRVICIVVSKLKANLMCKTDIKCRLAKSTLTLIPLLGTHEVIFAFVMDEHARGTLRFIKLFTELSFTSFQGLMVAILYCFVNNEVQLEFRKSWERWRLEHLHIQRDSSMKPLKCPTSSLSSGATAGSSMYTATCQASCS
Sequence of Thyroid hormone receptor beta (Homo sapiens) (P10828 whole entry, looked up): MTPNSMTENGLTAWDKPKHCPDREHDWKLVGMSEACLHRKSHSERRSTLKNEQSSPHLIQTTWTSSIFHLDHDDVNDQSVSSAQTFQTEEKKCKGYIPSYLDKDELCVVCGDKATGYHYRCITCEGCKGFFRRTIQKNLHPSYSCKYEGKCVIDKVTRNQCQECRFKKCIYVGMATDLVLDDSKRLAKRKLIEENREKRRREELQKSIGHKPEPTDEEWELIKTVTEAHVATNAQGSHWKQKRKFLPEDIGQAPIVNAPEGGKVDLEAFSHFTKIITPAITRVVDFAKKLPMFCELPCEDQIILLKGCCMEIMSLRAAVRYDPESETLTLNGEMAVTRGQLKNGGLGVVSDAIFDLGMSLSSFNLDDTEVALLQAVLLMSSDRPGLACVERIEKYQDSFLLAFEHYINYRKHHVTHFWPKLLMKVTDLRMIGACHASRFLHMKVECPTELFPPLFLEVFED
Sequence of Glucocorticoid receptor (Homo sapiens) (P04150 whole entry, looked up): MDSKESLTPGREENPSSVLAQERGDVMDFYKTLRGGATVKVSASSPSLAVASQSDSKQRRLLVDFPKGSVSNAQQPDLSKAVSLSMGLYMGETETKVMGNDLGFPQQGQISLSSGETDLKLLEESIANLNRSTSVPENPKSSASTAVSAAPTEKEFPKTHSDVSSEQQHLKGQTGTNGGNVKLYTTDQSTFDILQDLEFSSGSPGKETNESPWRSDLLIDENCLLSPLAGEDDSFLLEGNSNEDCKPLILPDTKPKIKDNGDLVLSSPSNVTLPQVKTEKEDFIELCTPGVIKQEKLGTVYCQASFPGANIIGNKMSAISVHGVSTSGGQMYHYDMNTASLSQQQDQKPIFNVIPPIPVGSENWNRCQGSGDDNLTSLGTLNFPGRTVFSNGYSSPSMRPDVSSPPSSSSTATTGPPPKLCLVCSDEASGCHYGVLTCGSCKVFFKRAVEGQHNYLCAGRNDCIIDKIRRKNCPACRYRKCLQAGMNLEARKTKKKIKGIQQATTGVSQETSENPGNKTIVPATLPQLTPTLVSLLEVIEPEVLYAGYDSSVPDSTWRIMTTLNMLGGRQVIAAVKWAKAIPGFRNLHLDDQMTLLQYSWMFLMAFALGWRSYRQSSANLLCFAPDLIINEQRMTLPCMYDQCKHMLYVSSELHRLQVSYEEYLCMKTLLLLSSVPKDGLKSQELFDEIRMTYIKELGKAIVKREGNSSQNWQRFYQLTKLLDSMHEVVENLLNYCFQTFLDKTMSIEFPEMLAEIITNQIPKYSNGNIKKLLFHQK
Sequence of Glutaminase kidney isoform, mitochondrial (Homo sapiens) (O94925 whole entry, looked up, canonical isoform): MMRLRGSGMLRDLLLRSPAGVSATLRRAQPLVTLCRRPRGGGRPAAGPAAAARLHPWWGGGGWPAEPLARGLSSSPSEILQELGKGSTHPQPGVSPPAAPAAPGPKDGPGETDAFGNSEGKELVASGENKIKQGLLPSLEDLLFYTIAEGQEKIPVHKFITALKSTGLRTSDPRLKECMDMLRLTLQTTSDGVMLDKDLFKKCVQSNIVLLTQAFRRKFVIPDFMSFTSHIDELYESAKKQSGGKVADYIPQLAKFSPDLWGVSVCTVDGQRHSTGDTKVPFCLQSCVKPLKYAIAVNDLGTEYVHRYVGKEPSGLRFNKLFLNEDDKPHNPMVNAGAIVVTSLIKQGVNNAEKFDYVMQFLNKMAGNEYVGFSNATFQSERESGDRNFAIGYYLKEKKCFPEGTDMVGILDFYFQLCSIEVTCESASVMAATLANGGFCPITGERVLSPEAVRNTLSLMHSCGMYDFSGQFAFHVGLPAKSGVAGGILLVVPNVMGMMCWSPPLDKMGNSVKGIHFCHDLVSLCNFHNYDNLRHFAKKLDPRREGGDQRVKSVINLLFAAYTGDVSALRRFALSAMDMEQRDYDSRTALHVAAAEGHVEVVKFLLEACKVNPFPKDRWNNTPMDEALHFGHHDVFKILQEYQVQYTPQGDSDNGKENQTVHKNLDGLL
Sequence of Vitamin D3 receptor (Homo sapiens) (P11473 whole entry, looked up): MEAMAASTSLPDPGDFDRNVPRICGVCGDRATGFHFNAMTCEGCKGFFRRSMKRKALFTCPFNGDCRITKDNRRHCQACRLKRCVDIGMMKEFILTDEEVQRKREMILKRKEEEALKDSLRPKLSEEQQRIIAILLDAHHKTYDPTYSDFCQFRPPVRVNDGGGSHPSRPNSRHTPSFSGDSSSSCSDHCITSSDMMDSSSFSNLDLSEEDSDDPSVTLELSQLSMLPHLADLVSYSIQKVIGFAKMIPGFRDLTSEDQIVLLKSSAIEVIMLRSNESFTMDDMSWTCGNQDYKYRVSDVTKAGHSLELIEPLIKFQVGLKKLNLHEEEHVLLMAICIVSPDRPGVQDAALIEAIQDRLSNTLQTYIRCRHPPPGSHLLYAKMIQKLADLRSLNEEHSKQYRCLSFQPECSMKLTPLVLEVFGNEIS
Sequence of Peroxisome proliferator-activated receptor gamma (Homo sapiens) (P37231 whole entry, looked up): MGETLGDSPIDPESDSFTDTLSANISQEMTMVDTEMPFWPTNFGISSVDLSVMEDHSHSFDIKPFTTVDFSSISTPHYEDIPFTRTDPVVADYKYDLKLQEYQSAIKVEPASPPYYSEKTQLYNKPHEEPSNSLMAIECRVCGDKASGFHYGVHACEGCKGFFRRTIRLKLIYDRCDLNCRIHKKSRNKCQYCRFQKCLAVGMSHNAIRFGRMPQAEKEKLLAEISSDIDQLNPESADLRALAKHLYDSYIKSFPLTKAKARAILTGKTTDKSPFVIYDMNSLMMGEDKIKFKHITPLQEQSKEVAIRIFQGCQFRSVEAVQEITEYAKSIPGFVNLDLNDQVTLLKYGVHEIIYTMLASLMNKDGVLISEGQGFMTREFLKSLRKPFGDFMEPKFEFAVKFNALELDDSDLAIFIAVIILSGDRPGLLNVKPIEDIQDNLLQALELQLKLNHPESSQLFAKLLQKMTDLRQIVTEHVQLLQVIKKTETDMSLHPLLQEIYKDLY
Sequence of Retinoic acid receptor RXR-alpha (Homo sapiens) (P19793 whole entry, looked up): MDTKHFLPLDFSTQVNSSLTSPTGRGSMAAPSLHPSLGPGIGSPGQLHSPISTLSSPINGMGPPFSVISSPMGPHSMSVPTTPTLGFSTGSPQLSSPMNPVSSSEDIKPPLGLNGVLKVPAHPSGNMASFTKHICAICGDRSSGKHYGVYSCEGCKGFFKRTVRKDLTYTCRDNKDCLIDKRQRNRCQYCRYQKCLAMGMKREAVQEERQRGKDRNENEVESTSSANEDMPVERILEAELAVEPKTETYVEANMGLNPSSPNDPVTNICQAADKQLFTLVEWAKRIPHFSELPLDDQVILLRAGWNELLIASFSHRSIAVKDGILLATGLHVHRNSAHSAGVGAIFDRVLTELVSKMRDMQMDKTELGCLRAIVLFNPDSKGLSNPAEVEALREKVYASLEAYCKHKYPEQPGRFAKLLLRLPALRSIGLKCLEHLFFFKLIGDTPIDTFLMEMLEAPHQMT

Structure (SMILES)	activation [1]	max response [2] [%]	outcome [3]	outcome [4]	max response [5] [%]	outcome [6]	max response [7] [%]	max response [8]	activity change % (negative = inhibition) [9]	Potency [10]	Potency [11]	Potency [12]	Potency [13]	outcome [14]	outcome [15]	outcome [16]	outcome [17]	outcome [18]	outcome [19]	outcome [20]
O=NN(CCCl)C(=O)NCCCl	14.4% (inactive)	85.8	inactive	inactive	-5	inactive	-3.42	0.269% (inactive)	11.9% (inactive)	inactive	inactive	inactive	inactive	inactive	inactive	inactive	–	–	–	–
Cc1ccccc1C(OCCN(C)C)c1ccccc1 (stereo unspecified)	2.67% (inactive)	-16.5	inactive	inactive	11.6	inactive	-1.35	-11.6% (inactive)	–	–	–	inactive	inactive	inactive	inactive	inactive	inactive	inactive	–	–
CCCc1nc2c(C)cc(-c3nc4ccccc4n3C)cc2n1Cc1ccc(-c2ccccc2C(=O)O)cc1	–	–	–	–	–	–	–	–	–	inactive	–	–	–	–	–	–	–	–	–	–
Clc1cccc(Cl)c1NC1=NCCN1	–	–	–	–	–	–	–	–	–	inactive	–	inactive	inactive	inactive	inactive	inactive	–	–	–	–
CCCC(CCC)C(=O)O	0.686% (inactive) and -7.28% (inactive) and -7.7% (inactive)	–	–	inactive	–	–	–	–	-9.25% (inactive) and 16% (inactive)	inactive	–	inactive	inactive	inactive	inactive	inactive	inactive	inactive	inactive	inactive

Source: PubChem BioAssay (NCATS)
